PubChem BioAssay (NCATS)
Results filed as inconclusive are left out. A call without a number means that no potency is given here. The source made the active and inactive calls. The call rests on the fitted dose curve; in most records, active means well fitted inhibition curve with a large enough effect; inconclusive means small, poorly fitted or top-dose-only effect; inactive means flat fitted curve, though single readings scatter.

target: Calcium and integrin-binding protein 1 (Homo sapiens) (UniProt Q99828); assay: Primary qHTS for Identification of Calcium Integrin Binding Protein 1 (CIB1) Competitor (AID 1508620); details: CIB1-GST / FITC-alphaIIb peptide fluorescence polarization; series mostly up to 114 µM;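 further: GST tagged CIB1 binding a fluorescein labelled alphaIIb integrin peptide tracer; top concentration of the series differs between compounds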
In short: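 CIB1-GST (1 uM final) and compound incubated 15 min at room temperature before adding FITC-alphaIIb peptide tracer (100 nM final). Competition for binding read by fluorescence polarization (ex 480, em 540) after another 15 min at room temperature.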

Chain of Calcium and integrin-binding protein 1 (Homo sapiens) (Q99828 whole entry, looked up): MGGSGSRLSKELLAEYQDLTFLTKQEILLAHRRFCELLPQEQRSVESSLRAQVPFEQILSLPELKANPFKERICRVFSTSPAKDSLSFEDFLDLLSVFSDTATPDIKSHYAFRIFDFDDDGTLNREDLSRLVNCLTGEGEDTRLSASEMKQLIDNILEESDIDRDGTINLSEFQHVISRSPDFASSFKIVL

SMILES	Potency
O=S(=O)(NCCNS(=O)(=O)c1c(F)cccc1F)c1ccc2c(c1)OCCO2	inactive
Cc1ccc(OCCn2c(CCNC(=O)c3ccccn3)nc3ccccc32)cc1	inactive
Cc1cccc(C)c1-n1c(SCC(=O)NCCCCCC(=O)O)nnc1-c1cccc([S+](=O)([O-])N2CCCC2)c1	inactive
COc1ccc2ncnc(NCC3CCCO3)c2c1-c1ccc2c(c1)OCO2 (centres undefined)	inactive
CC(C)(C)c1ccccc1Nc1nc(C#N)nc(NC2CCCC2)n1	inactive
COc1ccc(C2=Nn3c(nnc3-c3ccccc3OC)SC2)cc1OCC1CC1	inactive
O=[S+]([O-])(Nc1ccc(-c2ccccc2)cc1)c1ccc(NCc2ccc(Cl)cc2O)cc1	inactive
O=C(Nc1ccc(N2CCOCC2)c(F)c1)Nc1nnc(-c2ccncc2)s1	inactive
N#Cc1c(-c2ccc(C(=O)c3ccc(O)cc3)cc2)no[n+]1[O-]	inactive
COc1ccc(C2Nc3ccccc3C(=O)N2Cc2ccco2)cc1COc1ccc(NC(C)=O)cc1 (centres undefined)	inactive
CCOC(=O)c1ccc(-c2ccc3ncnc(N(C)Cc4sccc4C)c3c2)o1	inactive
Cn1c2cc(C#N)sc2c2cnn(Cc3ccccc3F)c(=O)c21	inactive
Cc1nc(CNc2ncnc3ccc(-c4ccoc4C)cc23)cs1	inactive
Cc1cc(C)nc(NC(=C(C#N)C#N)N2CCN(c3cccc(C(F)(F)F)c3)CC2)c1	inactive
O=S(=O)(c1ccccc1)N1CCN(c2nccc(-c3cccs3)n2)CC1	inactive
N#Cc1ccc(NS(=O)(=O)c2ccc3c(c2)CCC(=O)N3)cc1	inactive
N#Cc1ncc(C(=O)OCC(=O)NC2C3CC4CC(C3)CC2C4)cn1 (centres undefined)	inactive
COc1cc(N2C(=O)c3ccccc3C2=O)c2ncccc2c1	inactive
O=C(OCC#CCSc1nnc(-c2ccccc2)o1)c1ccc(F)cc1	inactive
O=C(Nc1ccc(Cl)c(C(F)(F)F)c1)Nc1cccc(-c2ccncc2)n1	inactive

SMILES	Potency
Cc1ccc(-c2ccnn(CC(=O)N(C)C(C)c3ccco3)c2=O)cc1 (centres undefined)	inactive
Fc1ccc(-c2ccc(Nc3nc(-c4ccncc4)nc4ccccc34)cc2F)cc1	inactive
Cc1ccccc1N(C)C1=N[S+](=O)([O-])c2ccccc21	inactive
N#Cc1c(-c2ccc(C(F)(F)F)cc2)no[n+]1[O-]	inactive
Fc1cnc(-c2ccccc2C(F)F)nc1NCc1ccc(-n2ccnn2)cc1	inactive
O=C1CCCC2=C1C(c1[nH]ncc1Cl)N=C(Nc1cccnc1)N2 (centres undefined)	inactive
FC(F)(F)c1ccc(-c2ccc(CNc3nc(-c4ccccc4C(F)(F)F)nc4ccccc34)cc2)cn1	inactive
CC(C)(C)OC(=O)NCCOCCOCCOc1cccc(-n2ncc3c2CCCC3NC(=O)c2ccccn2)c1 (centres undefined)	inactive
CC(=O)N1CCc2cc(S(=O)(=O)N3CCN(S(=O)(=O)c4c(F)cccc4F)CC3)ccc21	inactive
Cc1c(C(=O)OCc2ccco2)[nH]c2c1C(=O)CC(c1ccco1)C2 (centres undefined)	inactive
COc1ccc(C2Nc3ccccc3C(=O)N2Cc2ccccc2)cc1COc1ccccc1OC (centres undefined)	inactive
CC(C)c1ccccc1-c1ncc(N)c(NCc2ccc(-c3cccnc3)cc2)n1	inactive
N#Cc1c(-c2ccccc2C(F)(F)F)nc2ccccc2c1NCc1ccc(-c2ccnc(C(F)(F)F)c2)cc1	inactive
O=C1CCc2cc(S(=O)(=O)Nc3ccccc3F)ccc2N1	inactive
Cc1cc(C)nc(NC(=S)N2CCN(c3ncccc3Cl)CC2)c1	inactive
CC(C)(C)OC(=O)N1CCN(c2ccc(NCc3ccc(-c4ccccc4F)o3)cc2)CC1	inactive
CC(=O)Nc1ccc(OC2=NS(=O)(=O)c3ccccc32)cc1	inactive
CCOC(=O)c1ccoc1-c1ccc2ncnc(NCCc3cnc[nH]3)c2c1	inactive
COc1ccc2c(=O)n3nc(Nc4ccc5c(c4)CCC5)sc3nc2c1	inactive
